Compound activity: PubChem, National Center for Advancing Translational Sciences (NCATS)
Compounds with a hit are over-represented: about 2.3% of the library has one in this group of screens.
Lassa entry inh: qHTS for Inhibitors of binding or entry into cells for Lassa Virus | Lassa virus pseudotype entry inhibition, cell reporter | Potency, µM (highest dose often 37.9 µM), hits mostly inhibitors | 1.2% of 300,000 active | AID 540256, 2011; calls by dose curve; tested in HEK293 cells; further: nearly all actives have a fitted effect of over 50% in size
MARV entry inh: qHTS for inhibitors of binding or entry into cells for Marburg Virus | Potency, µM (doses to about 37.8 µM), actives largely listed as inhibitors | Marburg virus pseudotyped entry inhibition, cell reporter | AID 540276, 2011 | 1.8% of 300,000 active; calls by dose curve; tested in HEK293 cells
AMA1 RON2 block: qHTS for Inhibitors of AMA1-RON; Towards Development of Antimalarial Drug Lead: Primary Screen; 0.2% of 360,000 active; AlphaScreen AMA1-biotinylated RON2 peptide binding; Plasmodium falciparum AMA1 (3D7) - RON2 peptide interaction; AID 720542, 2013; Potency, µM (doses to about 58.2 µM), hits mostly inhibitors; further: nearly all actives have a fitted effect of over 45% in size
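AMA1 (3D7) with his tag at 25 nM final met compounds first, then biotinylated RON2 peptide at 25 nM; detection used donor plus acceptor beads, 10 µg/mL apiece, read by AlphaScreen after 30 min at room temperature.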
AmpC no deterg: qHTS Inhibitors of AmpC Beta-Lactamase (assay without detergent); Potency, µM (series often up to 57.1 µM), most hits filed as inhibitors; P00811; 0.52% of 330,000 active; AmpC nitrocefin hydrolysis, absorbance 480 nm, 0.0001% Triton; further: nearly all actives have a fitted effect of over 20% in size
Target sequence (P00811 whole entry, looked up): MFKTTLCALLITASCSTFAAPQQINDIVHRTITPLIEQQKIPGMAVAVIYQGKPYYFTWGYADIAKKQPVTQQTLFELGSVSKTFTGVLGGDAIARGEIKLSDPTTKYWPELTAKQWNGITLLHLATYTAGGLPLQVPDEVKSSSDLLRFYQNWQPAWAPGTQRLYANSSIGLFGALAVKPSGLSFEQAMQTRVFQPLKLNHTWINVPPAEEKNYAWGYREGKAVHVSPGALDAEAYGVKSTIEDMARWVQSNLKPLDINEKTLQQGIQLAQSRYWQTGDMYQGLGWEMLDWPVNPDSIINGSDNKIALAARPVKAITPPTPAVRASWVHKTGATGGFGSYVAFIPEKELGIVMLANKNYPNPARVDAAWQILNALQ
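20 mM phosphate pH 7.0 + 0.01% (detergent screen) or 0.0001% Triton X-100; 5.3 nM AmpC reagent; cpd preinc 15 min RT; nitrocefin (800 uM stock) to start; A480 q20 s × 4 min; Activity was normalised to no-enzyme and no-compound control wells.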
AmpC inh detg: qHTS Inhibitors of AmpC Beta-Lactamase (assay with detergent); Potency, µM (series often up to 114 µM), most hits filed as inhibitors; P00811; 0.041% of 370,000 active; AmpC hydrolysis of nitrocefin, absorbance 480 nm, 0.01% Triton; further: nearly all actives have a fitted effect of over 25% in size
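AmpC (5.3 nM in the dispensed reagent) in 20 mM phosphate pH 7.0 with 0.01% (detergent screen) or 0.0001% Triton X-100 was preincubated with compounds for 15 min at room temperature. Nitrocefin was then added from an 800 uM solution, and hydrolysis was followed at 480 nm.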
Numbers stand for hits. Unless noted, the call rests on the fitted dose curve; in most records, active means well fitted curve in the direction sought with a large enough effect; inconclusive means small, poorly fitted or top-dose-only effect, or another doubt; inactive means no such curve, though single readings can be large; an effect the other way counts as inactive or inconclusive.

Screening O=C(CC(=O)c1ccccc1)Nc1ccc2c(c1)OCCO2 returned Lassa entry inh 8.9µM, MARV entry inh inconclusive, AMA1 RON2 block inactive, AmpC no deterg inactive and AmpC inh detg inactive.
N=c1n(CCO)c2ccccc2n1CCOc1ccc(F)cc1 was read as Lassa entry inh inactive, MARV entry inh inactive and AmpC inh detg inactive.
Screening NC(=O)/C=C\C(=O)Nc1cccc(C(F)(F)F)c1 returned Lassa entry inh inconclusive, MARV entry inh 9.2µM, AMA1 RON2 block inactive, AmpC no deterg inactive and AmpC inh detg inactive.
`Cc1ccc(C)c(Nc2ncnc3onc(C)c23)c1` gave Lassa entry inh inconclusive and AmpC inh detg inactive.
O=C(N/N=C/c1ccoc1)c1cc(Br)ccc1O was read as AMA1 RON2 block inactive, AmpC no deterg 7.9µM and AmpC inh detg inactive.
For COc1ccc([C@H]2/C(=C(\O)c3ccc(OC(C)C)cc3)C(=O)C(=O)N2CCCN2CCOCC2)cc1 the results were MARV entry inh inactive.
Screening Cc1ccc(NC(=O)CSc2nc3ccccc3c(=O)n2CCCC(=O)N2CCCC2)cc1 returned Lassa entry inh inconclusive, MARV entry inh 8.2µM, AMA1 RON2 block inactive, AmpC no deterg inactive and AmpC inh detg inactive.
Screening CC1CC(C)C(=O)C(C(CC2CC(=O)NC(=O)C2)OC(=O)CC(=O)c2ccccc2)C1 (stereo not given) returned Lassa entry inh inconclusive, MARV entry inh inconclusive and AMA1 RON2 block inactive.
CC1CCN(CCCNC(=O)c2cc(Sc3ccc(F)cc3)nc3ccccc23)CC1 was read as Lassa entry inh inactive and AmpC inh detg inactive.
`C=C[C@@]1(C)CC[C@H](O)[C@H]2C(=O)CCC[C@H]21` gave MARV entry inh inactive.
Cc1ccccc1NC(=O)CSc1cn(CC(=O)N2CCCCCC2)c2ccccc12 was read as Lassa entry inh inactive and AmpC inh detg inactive.
Screening Cc1ccc(-n2[nH]c(C)c(/C=N/c3ccccn3)c2=O)cc1 returned Lassa entry inh inactive, MARV entry inh inactive, AMA1 RON2 block inactive, AmpC no deterg inactive and AmpC inh detg inactive.
Screening Nc1nc(CCl)nc(Nc2ccc3ccccc3c2)n1 returned Lassa entry inh 4µM, MARV entry inh inconclusive, AMA1 RON2 block inactive, AmpC no deterg inactive and AmpC inh detg inactive.
Screening Cc1nnnn1/C(=C\c1ccccc1)C(=O)OCC(=O)Nc1ccc(Cl)cc1F returned Lassa entry inh 20µM, MARV entry inh inconclusive, AMA1 RON2 block inactive, AmpC no deterg inactive and AmpC inh detg inactive.
For CC(=O)Nc1ccccc1-c1nc2ccccc2n(Cc2cccc(Br)c2)c1=O the results were Lassa entry inh inactive, MARV entry inh inactive and AmpC inh detg inactive.
O=C(Cn1ncc(Cl)c(Cl)c1=O)NC(=O)NC1CCCCC1 was read as Lassa entry inh inconclusive, MARV entry inh 11µM, AMA1 RON2 block inactive and AmpC no deterg inactive.
`CCOC(=O)CN1C(=O)NC(c2cccc(F)c2)C(C(=O)OC)=C1C` (stereo not given) gave MARV entry inh inactive.
For CC(=O)c1ccc(NC(=O)c2cccc(NC(=O)N3CCSc4ncccc43)c2)cc1 the results were Lassa entry inh inactive and AmpC inh detg inactive.
For Cn1nccc1NC(=O)Nc1cccc(Cl)c1Cl the results were Lassa entry inh inactive, MARV entry inh inconclusive, AMA1 RON2 block inactive, AmpC no deterg inactive and AmpC inh detg inactive.
For Cc1cc(=O)[nH]c(N/N=C/c2ccccc2Cl)n1 the results were AMA1 RON2 block inactive, AmpC no deterg inactive and AmpC inh detg inactive.
For CCn1ncc(Br)c1C(=O)NC(C)c1ccccc1 (stereo not given) the results were Lassa entry inh inactive, MARV entry inh inactive, AMA1 RON2 block inactive, AmpC no deterg inactive and AmpC inh detg inactive.
Screening O=C(COC(=O)c1ccccc1C(=O)c1ccc(Cl)c([N+](=O)[O-])c1)NC1CCCCCC1 returned Lassa entry inh 18.3µM, MARV entry inh 4.11µM, AMA1 RON2 block inactive, AmpC no deterg inactive and AmpC inh detg inactive.
COC(=O)C1CN(C#N)N(c2ccc(Cl)cc2)C12c1ccccc1-c1ccccc12 (stereo not given) was read as Lassa entry inh 11µM, MARV entry inh inconclusive, AMA1 RON2 block inactive, AmpC no deterg inactive and AmpC inh detg inconclusive.
O=c1[nH]c2ccc(Cl)cc2c(-c2ccccc2)c1N1CCN(c2ccccn2)CC1 was read as Lassa entry inh inconclusive, MARV entry inh 2.31µM, AMA1 RON2 block inactive, AmpC no deterg inactive and AmpC inh detg inactive.
`COc1ccc(C(=O)NCC(c2ccc(N(C)C)cc2)N2CCc3ccccc32)cc1OC` (stereo not given) gave Lassa entry inh inactive and AmpC inh detg inactive.
Cc1c(Cl)c([N+](=O)[O-])nn1CCCC(=O)N1CCN(c2ccccc2)CC1 was read as Lassa entry inh inactive, MARV entry inh inconclusive, AMA1 RON2 block inconclusive, AmpC no deterg inactive and AmpC inh detg inactive.
For Cn1ccc2cc(S(=O)(=O)N3CCCN(C(=O)Nc4ccccc4Br)CC3)ccc21 the results were Lassa entry inh inactive and AmpC inh detg inactive.
Screening CCCN(CCO)C1CCN(CCc2ccccc2)CC1 returned AMA1 RON2 block inactive, AmpC no deterg inactive and AmpC inh detg inactive.
CC(C)Oc1cccc(C(=O)NC(=S)Nc2cccc(NC(=O)c3ccccc3Cl)c2)c1 was read as Lassa entry inh inconclusive, MARV entry inh inactive, AMA1 RON2 block inactive, AmpC no deterg 3.2µM and AmpC inh detg inactive.
O=C(NCCCN1CCCC1)c1cc2c(Cl)nc3ccccc3c2s1 was read as Lassa entry inh inconclusive, MARV entry inh 10µM, AMA1 RON2 block inactive, AmpC no deterg inactive and AmpC inh detg inactive.
`COc1ccc(Nc2c([N+](=O)[O-])ccc3c2=NC2(CCCCC2)N=3)cc1` gave Lassa entry inh inconclusive, MARV entry inh inactive, AMA1 RON2 block 8.9µM, AmpC no deterg inactive and AmpC inh detg inactive.
`COc1ccc(NC(=O)CNS(=O)(=O)c2ccccc2)cc1Cl` gave Lassa entry inh inactive, MARV entry inh inactive, AMA1 RON2 block inactive, AmpC no deterg 0.63µM and AmpC inh detg inactive.
Screening CCOc1cccc(CC(=O)N2CCc3c([nH]c4ccc(OC)cc34)C2c2ccc(F)cc2)c1OCC (stereo not given) returned Lassa entry inh inconclusive, MARV entry inh inactive and AmpC inh detg inactive.
For CCCC(c1nnnn1C(C)(C)CC)N(Cc1ccco1)Cc1cc2ccc(OC)cc2[nH]c1=O (stereo not given) the results were Lassa entry inh inconclusive, MARV entry inh 13µM, AMA1 RON2 block inactive, AmpC no deterg inactive and AmpC inh detg inactive.
Screening O=C1/C(=N\S(=O)(=O)c2cccs2)C([n+]2cccc(Cc3ccccc3)c2)=C([O-])c2ccccc21 returned Lassa entry inh inconclusive, MARV entry inh 2.82µM, AMA1 RON2 block inactive, AmpC no deterg inactive and AmpC inh detg inactive.
